# Experimental data: ChEMBL document CHEMBL1157539, “Thousands of chemical starting points for antimalarial lead identification” (Nature, 2010)
# Columns and labels:
# Assay type in all cases: functional
# Plasmodium falciparum [1] = assay: GSK_TCMDC: Inhibition of Plasmodium falciparum 3D7 in whole red blood cells, using parasite LDH activity as an index of growth. Test compounds present at 2uM
# Plasmodium falciparum [2] = assay: GSK_TCMDC: Inhibition of Plasmodium falciparum Dd2 in whole red blood cells, using parasite LDH activity as an index of growth. Test compounds present at 2uM
# HepG2 = assay: GSK_TCMDC: Percent inhibition of human HepG2 cell line. Test compounds present at 10uM.
Structure (SMILES),Inhibition (Plasmodium falciparum [1]) [%],Inhibition (Plasmodium falciparum [2]) [%],Inhibition (HepG2) [%]
Cc1cccc2nc(-c3ccc(-c4ccc(NC(=O)NCc5ccc(F)cc5)cc4)cc3)[nH]c12,100,99,70
CCN1CCC(N(Cc2ccc(-c3ccc(C(F)(F)F)cc3)cc2)C(=O)Cn2c(CCc3cccc(F)c3F)cc(=O)c3ccccc32)C1.O=C(O)C(O)C(O)C(=O)O (configuration not stated),93,84,43
CC(=O)Nc1[nH]c(-c2ccccc2)nc1C(N)=O,99,0,10
O=C(c1cccc(-c2ccc(-c3nc4cc(F)ccc4[nH]3)s2)c1)N1CCCCC1CN1CCC(O)C1 (configuration not stated),100,85,23
